Experimental data published in PubChem BioAssay (NCATS).
Results filed as inconclusive are left out. Values without a mark were called inactive. Calls come from the whole dose curve; as a rule, active = well fitted cell-killing curve with a large enough effect; inconclusive = small, poorly fitted or top-dose-only effect; inactive = flat fitted curve, though single readings scatter.

test: qHTS assay to identify small molecule inhibitors of chordoma cells - UCH-2 (AID 1259356); details: UCH-2 chordoma viability, CellTiter-Glo ATP luminescence, 48 h; series mostly up to 46.1 µM; activity change, negative = inhibition: at the top concentration
% is set by controls: 0 for no effect and ±100 for the full control effect.

SMILES | activity change, negative = inhibition
Cn1c(=O)c2c(ncn2CCOC(=O)C(C)(C)Oc2ccc(Cl)cc2)n(C)c1=O | -14.9%
OC[C@@H](O)C(O)[C@H](O)CO | 1.34%
NCCN | 5.35%
CC(C)(C)C(=O)OCC(=O)[C@H]1CC[C@H]2[C@@H]3CCC4=CC(=O)CC[C@]4(C)[C@H]3CC[C@]12C | -1.87%
O=C(c1cc2ccccc2o1)N1CCN(Cc2ccccc2)CC1 | -0.483%
CO[C@H]1C[C@H](O[C@H]2[C@H](C)[C@@H](O[C@@H]3O[C@H](C)C[C@H](N(C)C)[C@H]3O)[C@@H](C)C[C@]3(CO3)C(=O)[C@H](C)[C@@H](O)[C@@H](C)[C@@H](C)OC(=O)[C@@H]2C)O[C@@H](C)[C@@H]1O | 11.5% [at 20.6 µM]
C[C@H](CCCC(C)(C)O)[C@H]1CC[C@H]2[C@@H]3CC=C4C[C@@H](O)CC[C@]4(C)[C@H]3CC[C@]12C | 6.05%
C=C1CC[C@H](O)CC1=C/C=C1\CCC[C@]2(C)[C@@H]([C@H](C)CCCC(C)(C)O)CC[C@@H]12 | 12.6%
CC(=O)c1ccc2c(c1)N(CCCN1CCN(CCO)CC1)c1ccccc1S2 | -6.22%
Nc1nccs1 | 4.88%
C/C=C/C=C/C(=O)O | 15.5%
O=C(O)[C@H]1C(=CCO)O[C@H]2CC(=O)N12 | -4.09%
NCC[C@H](O)C(=O)N[C@@H]1C[C@H](N)[C@@H](O[C@H]2O[C@H](CN)CC[C@H]2N)[C@H](O)[C@H]1O[C@H]1O[C@H](CO)[C@@H](O)[C@H](N)[C@H]1O | -0.661%
O[C@@H]([C@H](O)[C@H](O)CBr)[C@H](O)CBr | 7.83%
CC(C)[C@@H]1CC[C@@H](C)C[C@H]1O | 9.9%
CC[C@H](CC[C@@H](C)[C@H]1CC[C@H]2[C@@H]3CC=C4C[C@@H](O)CC[C@]4(C)[C@H]3CC[C@]12C)C(C)C | 5.48%
Cc1ncc(C[n+]2csc(CCOP(=O)(O)O)c2C)c(N)n1 | -6.16%
S=C=Nc1ccc(N=C=S)cc1 | -0.863%
CCOC(C)OCC | -0.408%

SMILES | activity change, negative = inhibition
CCCC1C(=O)N2C(N(C)C)=Nc3ccc(C)cc3N2C1=O (stereo not drawn) | 13.9% [at 20.6 µM]
NC(N)=NCC1COC2(CCCCC2)O1 (stereo not drawn) | 12.4% [at 20.6 µM]
Cc1cc(=O)c(C(=O)N[C@@H](C(=O)N[C@@H]2C(=O)N3C(C(=O)O)=C(CSc4nnnn4C)CS[C@H]23)c2ccc(O)cc2)c[nH]1 | -3.88%
C=C1c2c(Cl)ccc(O)c2C(O)=C2C(=O)[C@]3(O)C(O)=C(C(N)=O)C(=O)[C@@H](N(C)C)[C@@H]3[C@@H](O)[C@H]12 | 1.84% [at 20.6 µM]
O=C(O)c1ccc(OCCn2ccnc2)cc1 | -20.7%
O=C1CCC(c2ccccc2)(C2CCN(Cc3ccccc3)CC2)C(=O)N1 (stereo not drawn) | 9.74%
CC(C)(C)NCC(O)c1ccc(O)c(CO)n1 (stereo not drawn) | 8.77%
COc1ccc(C(=O)/C(Br)=C\C(=O)O)cc1 | -11.6%
CCCC(=O)O | 12.4%
Nc1ncnc2c1ncn2CCOCP(=O)(O)O | -1.08%
Nc1nc(NC2CC2)c2ncn([C@@H]3C=C[C@@H](CO)C3)c2n1 | -0.634%
CC/C=C\C/C=C\C/C=C\C/C=C\C/C=C\CCCC(=O)O | -17.6%
N[C@@H](Cc1cc(I)c(Oc2ccc(O)c(I)c2)c(I)c1)C(=O)O | 2.21%
CCOC(=O)[C@@H](N)CS | 6.87%
[O]=[Bi][O]C(=O)[O][Bi]=[O] | 1.54%
Cc1cc(C(=O)NCCc2ccc(S(=O)(=O)NC(=O)NN3CCCCCC3)cc2)no1 | -0.88%
CCCCCCCCCc1ccc(OCCOCCO)cc1 | -6.89%
Cc1ncc[nH]1 | 6.68%
CN[C@@H]1[C@H](O[C@H]2[C@H](O[C@H]3[C@H](O)[C@@H](O)[C@H](N=C(N)N)[C@@H](O)[C@@H]3N=C(N)N)O[C@@H](C)[C@]2(O)C=O)O[C@@H](CO)[C@H](O)[C@H]1O | 16.5%
